In the supplement of paper PMC10981050:
Several values for one entry are separate records, joined by “and”; a condition that tells them apart may be missing. Identical values can stand only once.

How the values were obtained:
Experiment in all cases: cell viability relative to vehicle control; higher = less cytotoxic
Conditions in all cases: 10 µM
[1] = test system: K562
How it was run: (§1)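 CRISPR-edited mutant clones and isogenic wild-type clones from four leukaemia lines were screened against Selleck bioactive, kinase and epigenetic probe libraries, with identity-inconsistent compounds excluded. Each compound was acoustically dispensed at a single 10 µM dose into 384-well plates holding 2000 cells in 50 µL medium per well. After 48 h the supernatant was removed and CellTiter-Glo luminescence was read. Viability was expressed as percent of the on-plate vehicle control and analysed in Genedata Screener.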

[2] = test system: MARIMO
How it was run: as §1

[3] = test system: MOLM14
How it was run: as §1

[4] = test system: OCI-AML2
How it was run: as §1

SMILES	cell viability ([1]; SRSF2 genotype: SRSF2 P95H/wt)	cell viability ([1]; SRSF2 genotype: SRSF2 wt/wt) [%]	cell viability ([2]; SRSF2 genotype: SRSF2 P95H/wt) [%]	cell viability ([2]; SRSF2 genotype: SRSF2 wt/wt) [%]	cell viability ([3]; SRSF2 genotype: SRSF2 P95H/wt) [%]	cell viability ([3]; SRSF2 genotype: SRSF2 wt/wt) [%]	cell viability ([4]; SRSF2 genotype: P95H/wt) [%]	cell viability ([4]; SRSF2 genotype: wt/wt) [%]
CNC(=O)c1ccc(N2C(=S)N(c3ccc(C#N)c(C(F)(F)F)c3)C(=O)C2(C)C)cc1F [MDV3100 (Enzalutamide)]	84.9% and 91.7%	89.2	90.4	89.1	89.2	90.3	83.3	80.3
CC1=C(/C=C/C(C)=C/C=C/C(C)=C/C=C/C=C(C)/C=C/C=C(C)/C=C/C2=C(C)C(=O)[C@@H](O)CC2(C)C)C(C)(C)C[C@H](O)C1=O [Astaxanthin]	104%	106	98.3	96.9	102	101	89.8	99.8
C[C@@H](O)[C@H]1C(=O)N2C(C(=O)O)=C([C@H]3CCCO3)S[C@H]12 [Faropenem Sodium]	89.8% and 77.8%	82	88.3	94.3	88.3	90.3	87.1	97.4
COc1ccc(C2CNC(=O)C2)cc1OC1CCCC1 (stereo not drawn) [S-(+)-Rolipram]	94.7% and 105%	102	102	110	99.8	108	96.7	103
Nc1ncnc2c1ncn2C1OC(COP(=O)(O)OP(=O)(O)O)C(O)C1O (stereo not given)	111% and 110%	107	91.2	90.7	101	95	96.3	99.9
COc1cc(C=O)ccc1O [Vanillin]	94.2% and 102%	99.7	102	105	103	102	105	97.5
CCCc1cc(=O)[nH]c(=S)[nH]1 [Propylthiouracil]	107% and 91.6%	94	93.1	96.5	100	96.8	106	110
Cc1ccc(-c2n[nH]c3c2C(c2cccc(O)c2)N(c2ccc(C(=O)O)cc2)C3=O)cc1 (stereo not given)	104% and 100%	105	101	106	100	107	104	106
NC(=O)N1c2ccccc2C=Cc2ccccc21 [Carbamazepine (Carbatrol)]	95.3% and 86.7%	90.3	81.3	97.6	88.3	87.9	92	104
COc1ccc(S(=O)(=O)Nc2cccnc2Nc2ccc(O)cc2)cc1	16.4% and 39.8%	36.7	7.19	9.01	16.8	5.56	9.51	11.2
CCOC(=O)c1c(C)n(C)c2ccc(O)cc12 [Mecarbinate]	108% and 99.1%	99.8	97.3	104	116	112	92.2	98.1
COc1cc(/C=C/c2ccc(O)c(O)c2)cc(OC)c1 [3'-Hydroxypterostilbene]	74% and 61.4%	67.4	29.2	39.9	21.3	10.6	44.4	44.7
O=S(=O)(NCCSSCCNS(=O)(=O)c1cc(Cl)ccc1Cl)c1cc(Cl)ccc1Cl	80.6% and 84.4%	69.5	61	72.4	53.8	48.8	51.9	52.5
COc1ccc(CCc2nc3cc(-c4c(C)noc4C)ccc3n2C[C@H](C)N2CCOCC2)cc1Cl	80.9% and 86.9%	73.8	76.9	70.5	47.4	42.5	45.7	60.6
C=C1C[C@@]23CC[C@H]4[C@@](C)(CCC[C@@]4(C)C(=O)O[C@@H]4O[C@H](CO)[C@@H](O)[C@H](O)[C@H]4O)[C@@H]2CC[C@]1(O[C@@H]1O[C@H](CO)[C@@H](O)[C@H](O[C@@H]2O[C@H](CO)[C@@H](O)[C@H](O)[C@H]2O)[C@H]1O[C@@H]1O[C@H](CO)[C@@H](O)[C@H](O)[C@H]1O)C3 [Rebaudioside A]	95.1% and 100%	102	98.8	106	105	102	104	105
CC(C)=CC[C@@H](O)C1=CC(=O)c2c(O)ccc(O)c2C1=O [Shikonin]	1.68% and 0.52%	0.87	0.3	0.35	0.44	0.28	0.19	0.25
COc1ccccc1N1CCN(CC(O)COc2cccc3ccccc23)CC1 (stereo not given) [Naftopidil (Flivas)]	74.1% and 86.9%	79.5	66.2	71.5	64.1	72.3	83.5	84.6
C[C@@]1(F)[C@H](O)[C@@H](CO)O[C@H]1n1ccc(=O)[nH]c1=O [2'-deoxy-2'-fluoro-2'-C-methyluridine]	93.6% and 89.6%	89.8	87.2	101	87.2	91.3	86.6	104
O=S(=O)(O)CCSSCCS(=O)(=O)O [Dimesna]	107% and 101%	95	99.3	103	96.3	99.6	106	105
CC1(C)[C@@H](O[C@H]2O[C@H](C(=O)O)[C@@H](O)[C@H](O)[C@H]2O[C@@H]2O[C@H](C(=O)O)[C@@H](O)[C@H](O)[C@H]2O)CC[C@]2(C)[C@H]3C(=O)C=C4[C@@H]5C[C@@](C)(C(=O)O)CC[C@]5(C)CC[C@@]4(C)[C@]3(C)CC[C@@H]12 [Diammonium Glycyrrhizinate]	98.9% and 104%	99.1	101	99.7	100	103	101	114
